# From PubChem BioAssay
# Activity calls are given as the source filed them.
# Experiments:
# [1] = E. coli DRC41 culture turbidity changes, primary screen, E. coli filamentation inducer project, strain DRC41, OD650, 48 h (AID 1152);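 further: E. coli MC1000 strain DRC41 lacking acrAB efflux pump and sulA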; conditions: E. coli DRC41 (acrAB sulA), higher = more signal, called active from +8 up or from −8 down
# [2] = small-molecule binders of probe aLefty1, primary screen, biochemical, small-molecule microarray, 635/667 nm fluorescence (AID 1153); conditions: higher = more signal;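 further: score merges spot fluorescence with signal-to-noise ratio from the scanned slide images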
# [3] = PSAC antagonists in infected red cells, primary screen, cell-based, P. falciparum Indochina, OD700, 1 h (AID 1154); conditions: P. falciparum Indochina infected RBC osmotic lysis, higher = more signal, called active from +8 up or from −8 down
# [4] = PSAC antagonists in infected red cells, primary screen, cell-based, P. falciparum Indochina, OD700, 2 h (AID 1155);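 further: lysis reports solute entry through the parasite surface anion channel PSAC; channel blockers reduce lysis of infected cells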; conditions: P. falciparum Indochina infected erythrocytes, osmotic lysis OD700; higher = more signal, called active from +8 up or from −8 down
# [5] = osmotic lysis modulators in infected erythrocytes, primary screen, PSAC antagonist project, cell-based, P. falciparum Indochina, OD700, 3 h (AID 1156); conditions: higher = more signal, called active from +8 up or from −8 down
# [6] = PSAC antagonists in infected red cells, primary screen, cell-based, P. falciparum Indochina, OD700, 18 h (AID 1157); conditions: P. falciparum Indochina infected erythrocytes, osmotic lysis OD700, 18 h; higher = more signal, called active from +8 up or from −8 down
# [7] = modulators of S6 phosphorylation in cells, primary screen, cell-based, A549, cytoblot, luminescence, serum-stimulated (AID 1158); conditions: A549 phospho-S6 cytoblot, 5 h, higher = more signal;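 further: serum-stimulated A549 lung adenocarcinoma cells; signal is phosphorylated S6 detected by cytoblot immunostaining with HRP secondary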
# [8] = target: NADPH oxidase 2 (Homo sapiens) (UniProt P04839); test: NOX2-dependent H2O2 signal modulators, primary screen, NOX inhibitor project, cell-based, HEK293-NOX2, PMA-stimulated, Amplex Red fluorescence (AID 1159); conditions: 45 min, higher = more signal, called active from +8 up or from −8 down; further: test concentration not given here
# [9] = target: NADPH oxidase 4 (Homo sapiens) (UniProt Q9NPH5); test: NOX4-dependent H2O2 signal modulators, primary screen, NOX inhibitor project, cell-based, HEK293-NOX4, tetracycline-induced, Amplex Red fluorescence (AID 1160); conditions: 45 min, higher = more signal, called active from +8 up or from −8 down
# [10] = target: NADPH oxidase 5 (Homo sapiens) (UniProt Q96PH1); test: NOX5-dependent H2O2 signal modulators, primary screen, NOX inhibitor project, cell-based, HEK293-NOX5, Amplex Red fluorescence (AID 1161); conditions: HEK293-NOX5, ionomycin, 45 min, higher = more signal
# [11] = A549 cell viability effects, profiling panel, calcein-AM fluorescence, 48 h, basal (AID 1162); conditions: higher = more signal; further: test concentration not given here
# [12] = adipocyte viability effects, profiling panel, cell-based, 3T3-L1 adipocytes, calcein-AM fluorescence, 48 h, basal (AID 1163); conditions: 3T3-L1 adipocytes viability, higher = more signal; further: test concentration not given here
# [13] = HepG2 cell viability effects, profiling panel, calcein-AM fluorescence, 48 h, basal (AID 1164); conditions: higher = more signal; further: test concentration not given here
# [14] = MM1S cell viability effects, profiling panel, calcein-AM fluorescence, 48 h, basal (AID 1165); conditions: higher = more signal;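 further: viability of MM1S multiple myeloma cells under basal unstimulated conditions; test concentration not given here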
# [15] = basal RPMI8226 viability, no added stimulus, profiling panel, cell-based, calcein-AM fluorescence, 48 h, PK04 Diversity Set (AID 1166); conditions: RPMI8226 myeloma viability, higher = more signal;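 further: cells grown under basal conditions without added stimulus; test concentration not given here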
# [16] = basal HepG2 mitochondrial membrane potential changes, profiling panel, cell-based, JC-1 fluorescence, 24 h, 100 nL compound (AID 1167); conditions: higher = more signal; further: test concentration not given here
# [17] = basal 3T3-L1 adipocyte mitochondrial potential changes, profiling panel, cell-based, JC-1 fluorescence, 3T3-L1 adipocytes, 24 h, 100 nL compound (AID 1168); conditions: JC-1 mitochondrial fluorescence, higher = more signal, called active from +8 up or from −8 down; further: test concentration not given here
# [18] = basal RPMI8226 mitochondrial membrane potential changes, profiling panel, cell-based, JC-1 fluorescence, 24 h, 100 nL compound (AID 1169); conditions: RPMI8226 myeloma, JC-1 mitochondrial potential fluorescence, higher = more signal; further: test concentration not given here
# [19] = basal MM1S mitochondrial membrane potential changes, profiling panel, cell-based, JC-1 fluorescence, 24 h, 100 nL compound (AID 1170); conditions: higher = more signal; further: test concentration not given here
# [20] = A549 lung cancer cell viability effects, profiling panel, resazurin fluorescence, 24 h, PK04 Diversity Set (AID 1171); conditions: higher = more signal, called active from +8 up or from −8 down; further: test concentration not given here
# Sequence of NADPH oxidase 4 (Homo sapiens) (Q9NPH5 whole entry, looked up): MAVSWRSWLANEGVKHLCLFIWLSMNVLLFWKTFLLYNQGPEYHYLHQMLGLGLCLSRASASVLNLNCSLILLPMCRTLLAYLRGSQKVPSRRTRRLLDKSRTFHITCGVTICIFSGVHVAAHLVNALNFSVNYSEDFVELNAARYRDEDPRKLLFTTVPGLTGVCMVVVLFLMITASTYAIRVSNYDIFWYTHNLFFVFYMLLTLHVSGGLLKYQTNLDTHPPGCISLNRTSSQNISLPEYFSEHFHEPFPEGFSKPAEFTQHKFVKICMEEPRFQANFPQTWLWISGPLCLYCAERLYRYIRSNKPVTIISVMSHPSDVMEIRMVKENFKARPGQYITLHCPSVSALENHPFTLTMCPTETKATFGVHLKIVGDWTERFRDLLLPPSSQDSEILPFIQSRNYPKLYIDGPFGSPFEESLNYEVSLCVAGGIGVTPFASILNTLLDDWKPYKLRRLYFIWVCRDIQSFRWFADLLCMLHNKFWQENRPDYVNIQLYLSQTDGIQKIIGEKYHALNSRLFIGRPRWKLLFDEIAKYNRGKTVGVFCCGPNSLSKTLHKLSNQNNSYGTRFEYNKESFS
# Sequence of NADPH oxidase 5 (Homo sapiens) (Q96PH1 whole entry, looked up): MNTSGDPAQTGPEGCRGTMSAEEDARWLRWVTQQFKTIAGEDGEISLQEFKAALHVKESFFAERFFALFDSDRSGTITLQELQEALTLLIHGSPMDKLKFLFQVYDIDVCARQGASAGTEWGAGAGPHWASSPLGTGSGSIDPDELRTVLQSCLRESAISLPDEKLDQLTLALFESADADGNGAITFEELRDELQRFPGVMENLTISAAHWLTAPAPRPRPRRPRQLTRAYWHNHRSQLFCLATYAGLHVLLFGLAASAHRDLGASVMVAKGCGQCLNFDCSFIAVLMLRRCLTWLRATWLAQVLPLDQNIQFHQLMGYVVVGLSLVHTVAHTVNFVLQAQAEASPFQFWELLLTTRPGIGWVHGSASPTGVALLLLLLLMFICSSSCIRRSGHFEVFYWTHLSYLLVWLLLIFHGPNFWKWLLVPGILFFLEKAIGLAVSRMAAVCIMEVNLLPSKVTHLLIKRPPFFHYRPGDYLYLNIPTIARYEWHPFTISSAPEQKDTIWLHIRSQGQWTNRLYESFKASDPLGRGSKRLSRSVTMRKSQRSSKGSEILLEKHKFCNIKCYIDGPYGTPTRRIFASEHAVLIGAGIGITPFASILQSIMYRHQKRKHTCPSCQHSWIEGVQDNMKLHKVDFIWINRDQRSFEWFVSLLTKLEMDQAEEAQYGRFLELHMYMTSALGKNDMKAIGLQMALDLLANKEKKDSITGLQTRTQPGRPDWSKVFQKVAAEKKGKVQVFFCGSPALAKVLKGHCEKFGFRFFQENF
# Sequence of NADPH oxidase 2 (Homo sapiens) (P04839 whole entry, looked up): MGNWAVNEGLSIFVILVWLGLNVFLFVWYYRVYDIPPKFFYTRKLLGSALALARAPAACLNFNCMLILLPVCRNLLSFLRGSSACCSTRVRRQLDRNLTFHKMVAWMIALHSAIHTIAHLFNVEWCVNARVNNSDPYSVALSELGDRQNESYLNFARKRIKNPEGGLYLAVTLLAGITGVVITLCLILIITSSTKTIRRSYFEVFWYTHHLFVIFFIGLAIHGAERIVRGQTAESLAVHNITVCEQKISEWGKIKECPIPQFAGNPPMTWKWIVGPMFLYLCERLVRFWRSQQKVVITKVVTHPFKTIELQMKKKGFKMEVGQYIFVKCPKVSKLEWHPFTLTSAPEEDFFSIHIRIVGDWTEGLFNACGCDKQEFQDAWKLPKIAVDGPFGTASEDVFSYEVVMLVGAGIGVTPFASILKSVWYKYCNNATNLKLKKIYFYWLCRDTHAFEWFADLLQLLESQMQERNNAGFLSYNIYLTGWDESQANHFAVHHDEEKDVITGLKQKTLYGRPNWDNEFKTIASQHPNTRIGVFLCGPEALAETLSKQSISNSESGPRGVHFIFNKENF
Compound,z-score [1],composite z-score [2],z-score [3],z-score [4],z-score [5],z-score [6],z-score [7],z-score [8],z-score [9],z-score [10],z-score [11],z-score [12],z-score [13],z-score [14],z-score [15],z-score [16],z-score [17],z-score [18],z-score [19],z-score [20]
NCCCC[C@@H]1NC(=O)[C@H]2C[C@@H](C(=O)NCc3ccc(F)cc3)[C@@H](c3ccc(O)cc3)N2C1=O,-0.495 (inactive),0.954,2.55 (inactive),0.724 (inactive),-3.15 (inactive),0.302 (inactive),-0.516,0.903 (inactive),0.941 (inactive),0.993,-0.494,-0.0841,-0.666,-0.206,0.307,-1.64,-0.4 (inactive),0.667,0.0192,-0.537 (inactive)
COC(=O)c1ccc([C@H](NC(=O)c2ccccc2)[C@]2(C)C[C@H]2C2CCCCC2)cc1,-2.26 (inactive),0.718,8.84 (active),1.56 (inactive),-0.281 (inactive),0.692 (inactive),0.0094,0.0662 (inactive),-0.602 (inactive),1.22,-0.844,-1.92,-0.949,-0.831,-0.733,-1.15,-1.16 (inactive),0.624,-1.33,0.768 (inactive)
CC(C)C(=C=CC[C@@H](O)c1ccccc1OCCO)C[C@@H](O)c1cc(Cl)cc(Cl)c1O,-0.701 (inactive),0.0004,22.2 (active),5.74 (inactive),-0.0473 (inactive),1.56 (inactive),-0.844,-1.79 (inactive),-1.46 (inactive),-1.8,-0.551,0.493,-1.07,-3.43,-3.96,-2.61,-0.00407 (inactive),-0.847,-1.31,0.0062 (inactive)
O=C1C2C=CC(C(O)c3cccs3)N(Nc3ccccc3)C2C(=O)N1c1ccccc1 (stereo not given),-0.597 (inactive),0.328,2.55 (inactive),0.52 (inactive),0.916 (inactive),-0.423 (inactive),2.34,-2.63 (inactive),-3.57 (inactive),-3.35,-0.125,0.715,-0.379,0.473,0.502,-1.72,0.673 (inactive),-0.18,-0.542,-0.919 (inactive)
C=CC[C@@]1(C(=O)N(C)C)N=C(c2ccc(OCCCO)cc2)O[C@@H]1c1ccccc1,-0.463 (inactive),0.123,24 (active),5.44 (inactive),0.549 (inactive),1.13 (inactive),-0.342,-0.315 (inactive),0.723 (inactive),-0.651,-0.511,-0.681,-0.815,-1.01,0.127,-0.644,-0.895 (inactive),-0.305,-0.491,0.79 (inactive)
COc1ccc(C(O)C2C=CC3C(=O)N(C)C(=O)C3N2Nc2ccc([N+](=O)[O-])cc2[N+](=O)[O-])cc1OCc1ccccc1 (stereo not given),-1.07 (inactive),0.703,-0.686 (inactive),0.958 (inactive),0.0971 (inactive),0.975 (inactive),-1.21,0.0939 (inactive),0.703 (inactive),2.34,-0.65,-0.861,0.166,0.106,-0.499,-0.475,-0.74 (inactive),0.0687,-0.371,-0.682 (inactive)
CN1C(=O)C2C=CC(C(O)c3ccc(-c4ccccc4)s3)N(Nc3ccccc3)C2C1=O (stereo not given),-1.06 (inactive),0.612,2.55 (inactive),1.05 (inactive),0.156 (inactive),1.29 (inactive),-0.857,-1.21 (inactive),-4.15 (inactive),-1.81,-0.485,-1.2,-0.99,-0.467,-1.64,-1.44,-0.896 (inactive),-0.364,-0.138,-0.086 (inactive)
C=CCC(OC(C)=O)[C@@H]1[C@@H](N(Cc2ccc(-c3cccc(C(F)(F)F)c3)o2)C(=O)c2cccc3ccccc23)c2cc(OCCCO)ccc2N1C(=O)c1ccc2ccccc2n1 (stereo not given in full),-0.855 (inactive),0.007,0.706 (inactive),-0.342 (inactive),1.32 (inactive),0.139 (inactive),0.2,-3.37 (inactive),-1.17 (inactive),-0.606,-0.16,0.953,-0.0619,-0.142,-2.18,2.43,-0.637 (inactive),0.307,0.582,-0.871 (inactive)
COc1ccc([Si](C)(C)[C@@H]2[C@@H](CCO)O[C@]3(C(=O)N(Cc4ccccc4)c4ccc(N5C(=O)c6ccccc6Oc6ccccc65)cc43)[C@H]2C)cc1,1.02 (inactive),0.0962,2.11 (inactive),1.37 (inactive),0.0898 (inactive),0.718 (inactive),0.656,0.212 (inactive),1.64 (inactive),2.23,-1.47,-0.0095,-1.96,-1.77,-2.66,-0.871,-0.735 (inactive),-0.848,-1.36,-1.07 (inactive)
COCCCNC(=O)[C@@H]1c2ccccc2C(=O)N(Cc2cc(C(F)(F)F)cc(C(F)(F)F)c2)[C@H]1c1ccc(CO)cc1,0.144 (inactive),1.24,1.58 (inactive),-0.0915 (inactive),0.532 (inactive),0.254 (inactive),-0.348,0.175 (inactive),0.414 (inactive),1.54,0.301,-0.458,0.519,0.514,-1.74,0.983,0.385 (inactive),-0.992,0.636,-0.266 (inactive)
CN(C)CCCCNC(=O)[C@H]1C[C@H]2C(=O)N[C@@H](Cc3ccccc3)C(=O)N2[C@H]1c1cccc(OCCO)c1,2.11 (inactive),0.0751,2.68 (inactive),-0.546 (inactive),-0.282 (inactive),-1.43 (inactive),0.331,0.693 (inactive),0.863 (inactive),1.43,-0.411,-0.0901,0.219,0.642,0.826,0.17,-0.259 (inactive),0.264,-0.396,1.12 (inactive)
C=CCC(OC(C)=O)[C@@H]1[C@@H](N(Cc2ccc(-c3cccc(C(F)(F)F)c3)o2)C(=O)c2cccc3ccccc23)c2cc(OCCCO)ccc2N1C(=O)c1ccc2ccccc2c1 (stereo not given in full),-0.0766 (inactive),0.179,0.785 (inactive),0.434 (inactive),2.22 (inactive),0.286 (inactive),0.813,-2.13 (inactive),-1.74 (inactive),-1.76,0.281,2.03,0.723,-0.21,-1.99,2.7,-0.689 (inactive),-0.556,-0.102,-0.453 (inactive)
COC(=O)[C@@]1(Cc2ccc(OC)cc2)[C@H]2c3cc(C(=O)N(C)C)n(Cc4ccsc4Br)c3C[C@H]2CN1C(=O)c1ccccc1,-0.218 (inactive),0.456,4.25 (inactive),1.16 (inactive),0.57 (inactive),0.814 (inactive),-0.87,0.555 (inactive),0.536 (inactive),0.316,-0.299,0.157,0.205,-0.859,-0.51,2.25,0.171 (inactive),-0.484,-0.468,0.141 (inactive)
COC(=O)C(CC#Cc1ccc2c(c1)[C@]1(C(=O)N2)[C@H](c2ccc(O)cc2)N2[C@H](c3ccccc3)[C@H](c3ccccc3)OC(=O)[C@H]2[C@@H]1C(=O)N1CCc2cc(OC)c(OC)cc2C1)C(=O)OC,-0.958 (inactive),0.156,1.4 (inactive),0.923 (inactive),0.848 (inactive),0.591 (inactive),-0.747,2.05 (inactive),0.706 (inactive),0.218,-0.581,-0.959,-0.184,-1.71,-4.43,-2.15,0.124 (inactive),-1.22,-1.03,-0.0149 (inactive)
COCCOC(=O)N1C(=O)[C@@]2(c3cc(C#CC4(O)CCCCCC4)ccc31)[C@H](C(=O)NC[C@H](O)c1ccccc1)[C@H]1C(=O)O[C@H](c3ccccc3)[C@H](c3ccccc3)N1[C@@H]2c1ccc(O)cc1,0.664 (inactive),0.501,0.954 (inactive),1.01 (inactive),0.0635 (inactive),1.05 (inactive),0.632,1.39 (inactive),1.02 (inactive),1.61,0.188,-0.111,0.814,-1.75,-2.8,-1.19,-0.11 (inactive),-0.643,-0.113,1.63 (inactive)
C=C(COC)C(=O)CC[C@@H](OC(=O)c1cccnc1)c1cccc(OCCO)c1,0.857 (inactive),0.571,13.9 (active),1.86 (inactive),1.21 (inactive),0.454 (inactive),0.28,-3.15 (inactive),-0.703 (inactive),-1.33,-0.0547,0.627,-0.714,-3.31,-1.71,0.082,0.195 (inactive),-0.26,-1.78,0.9 (inactive)
